# In PubChem BioAssay AID904 (National Center for Advancing Translational Sciences (NCATS), 2007):
# Screen size: about 55,000 compounds; about 530 (0.96%) were called active. Where a call stands in place of a potency, no number is given. Roughly 7% stayed inconclusive and do not appear here. The full list was thinned out, with actives kept by preference. Values without a mark were called inactive. Calls follow the shape of the dose curve; as a rule, active = well fitted cell-killing curve with a large enough effect; inconclusive = small, poorly fitted or top-dose-only effect; inactive = no such curve, though single readings can be large or run the other way.
# Assay: qHTS Screen for Compounds that Selectively Target Cancer Cells with p53 Mutations: Cytotoxicity of p53 Null Cells at the Nonpermissive Temperature; also: nearly all actives have a fitted effect of over 50% in size
# Conditions: H1299 p53-null (neo) cells, 39C, ATPlite viability, 24 h; series mostly up to 46.1 µM
# From the text: NIH Chemical Genomics Center [NCGC] NIH Molecular Libraries Screening Centers Network [MLSCN] MLSCN Grant: 1 X01 MH079844-01 Assay Submitter (PI): Dr. SUN, YI, University of Michigan NCGC Assay Overview: Synthetic Lethal Screen for Compounds to Kill Cancer Cells with p53 Mutation. Tumor suppressor gene p53 serves as a major cellular barrier against tumorigenesis. […] The goal of this screening is to identify small molecule probes that selectively kill cancer cells with mutations in p53. This screening was carried out using two lines of H1299 lung cancer cells. The H1299-p53 A138V line express a temperature sensitive p53 mutant (p53ts) in which the mutant p53 protein (A138V) is in the mutant confirmation when grown at 39C (the nonpermissive temperature) and in the wild type conformation when grown at 32C (the permissive temperature). A H1299-neo line (p53 null) grown at both 39C and 32C were used as counter-screens to filter out false positive associated with temperature shifting. The small molecular compounds that selectively target mutant p53-containing cancer cells were selected as candidate probes for further study. A cytotoxicity assay based on the measurement of ATP contents in cells was used in this screen. Concentration-responses of all the compounds in the library collection were determined in qHTS using the cell lines and temperature conditions as above.
# NCGC Assay Protocol Summary: Both the H1299-p53A138V and H1299-neo cell lines were provided by Dr.Yi Sun, a PI at the University Michigan. The cells were maintained and cultured at 37C. The resuspended frozen cells were used to plate the cells in the 1536-well assay plates at a density of 600 cells per well in 5 ul medium. The assay plates with the cells were incubated at 37C for 16 to 30 hours before the experiments. The library compounds in DMSO solution were added to the cells in assay plates and incubated 24 hours at 39C (for mutant p53 conformation) or 32C (for normal p53 conformation as control). An ATP_lite assay kit (PerkinElmer) was used to determine the cell viability. Tomaxifen (100uM) was used as the positive control for cell killing. Data were normalized to the controls for basal activity (DMSO only) and 100% killing (100uM tamoxifen). AC50 values were determined from concentration-response data modeled with the standard Hill equation. P53 assay protocol: 1. Reagent; 5 uL H1299-p53A138V or H1299-neo cell cells/well 2. Time; overnight; 37C incubation 3. Compounds; 23 nL; 5.9 nM to 46 uM 4. Controls; 23 nL; Tamoxifen 100 uM 5. Time; 24 hr; 39C incubation 6. Reagent; 3 uL; ATP_Lite reagent 7. Time; 20 min; Room Temperature 8. Detection; Luminescence; Viewlux plate reader Keywords: p53, synthetic lethal, cancer, cell viability, cytotoxicity, H1299 cell line, luminescence, MLSMR, MLSCN, NIH Roadmap, qHTS, NCGC
# Potency is read from the fitted curve at half-maximal effect.
SMILES,Potency,"activity, negative = cell killing"
CCOc1ccc(NC(=O)CN2CCN(CC(=O)Nc3ccc(OC)cc3)CC2)cc1,inactive,–
Cc1ccc(N(CC(=O)NCC(C)c2ccccc2)S(=O)(=O)N(C)C)cc1 (configuration not stated),inactive,–
c1ccc(-c2noc(-c3cccs3)n2)nc1,14.1 µM (active),–
CSc1nc(Nc2ccc(F)cc2)cc(-c2ccccc2)n1,15.8 µM (active),–
O=C(Nc1nc2c(s1)CCCC2)c1ccccc1F,7.94 µM (active),–
Cc1ccc(S(=O)(=O)NC2(C(F)(F)F)NC(=O)N(CCc3ccccc3)C2=O)cc1 (configuration not stated),inactive,–
COc1cc(C(=O)Nc2ccc(-n3c(C)nc4ccccc4c3=O)cc2)cc(OC)c1OC,inactive,–
COCCn1c(SCC(=O)c2cc(C)ccc2C)nc2cc(C(=O)NC3CCCC3)ccc2c1=O,inactive,–
Cc1cc[n+](-c2[nH]c(=O)sc2/C=N/NC(=O)c2ccccc2[O-])cc1C,inactive,–
COc1ccc(-c2c3c(=O)n(C)c(=O)n(C)c3c3c(C)nc4ccccc4n23)cc1,inactive,–
O=C(CSc1ccc(C(F)(F)F)cc1[N+](=O)[O-])NCCOc1ccccc1,inactive,–
O=C(Cn1c(=O)nc(-c2ccccc2)c2cc(Cl)ccc21)NCc1ccc(Cl)cc1,inactive,–
C=Cc1ccc(Cn2c(C(=O)O)c(CNC3CCCC3)c3ccc(C)cc32)cc1,inactive,–
COC(=O)c1ccccc1NC(=O)Cn1c(=O)n(-c2cccc(C(F)(F)F)c2)c(=O)c2c(C)c(C)sc21,inactive,–
CC1=C(c2ccc(C)cc2)S(=O)(=O)NC1=NCCCN1CCN(c2cc(C)ccc2C)CC1,inactive,–
COc1ccc(-c2cc(C(=O)Nc3sc4c(c3C(N)=O)CCCC4)no2)cc1,inactive,–
COc1ccc(S(=O)(=O)NCC(c2ccco2)N2CCOCC2)cc1 (configuration not stated),inactive,–
CCn1c2ccccc2c2nnc(N3CCN(c4cc(C)ccc4C)CC3)nc21,inactive,–
COc1ccc(NC(=O)CN2C(=O)C(c3ccccc3)=NC23CCCCCC3)cc1OC,inactive,–
CCn1c(CNC(=O)c2ccccc2)nnc1SCC(=O)N1CCN(c2ccccc2)CC1,inactive,–
O=C(NCc1ccccc1)c1cccc(NC(=O)N2CCSc3ncccc32)c1,inactive,–
Cc1ccc(OCC(=O)OCc2cc(=O)n3nc(C4CC4)sc3n2)cc1,inactive,–
O=C(Nc1cccc(F)c1)c1coc(=O)c(Br)c1,inactive,–
Cc1ccc(-c2nc(S(=O)(=O)c3ccc(C)cc3)c(N3CCCCCC3)o2)cc1,inactive,–

SMILES,Potency,"activity, negative = cell killing"
Cc1cccc2nc(-c3ccc(Cl)s3)c(Nc3ccc4c(c3)OCCO4)n12,inactive,–
COc1ccc(-c2nnc(SCc3cccnc3)o2)cc1,inactive,–
COc1cccc(CNC(=O)C(=O)NCC(c2cccs2)S(=O)(=O)c2ccccc2)c1 (configuration not stated),inactive,–
Nc1nnc(SCC(=O)Nc2ccc3nc(SCC(=O)Nc4ccccc4)sc3c2)s1,inactive,–
COc1ccc2oc(=O)c(-c3cn4c(n3)sc3cc(OC)ccc34)cc2c1,inactive,–
CC1=C(c2ccc(Cl)cc2)S(=O)(=O)N=C1N1CCN(c2cc(C)ccc2C)CC1,inactive,–
O=C(COc1nc2ccccc2nc1N1CCOCC1)NCC(F)(F)F,inactive,–
COc1cc(C(=O)NCCc2csc3nc(-c4ccccc4C)nn23)cc(OC)c1OC,inactive,–
CCc1nnc(SCc2nc(-c3cccc(C)c3)oc2C)c2cc3sc(C)cc3n12,inactive,–
COc1cccc(CNC(=O)Cn2c(=O)c3cccn3c3ccc(F)cc32)c1OC,inactive,–
Cc1ccc(NC(=O)C2CCN(S(=O)(=O)c3cc(-c4noc(C)n4)ccc3C)CC2)c(C)c1,inactive,–
COc1ccc(-c2nn(CC(=O)Nc3ccccc3F)c3c2cnc2ccc(F)cc23)cc1,inactive,–
Cc1c(Cl)cccc1NC(=O)c1noc2c1CCCC2,inactive,–
CCC(CC)c1nn2cc(-c3ccccc3)nc2s1,7.94 µM (active),–
Cc1ccccc1C(=O)Nc1cc(C)c(O)c(-c2nc3ccccc3o2)c1,inactive,–
COC(=O)c1nc2ccccc2s1,inactive,–
CCOc1ccc(NC(=O)Cn2cc(C(=O)c3ccc(C)cc3)c(=O)c3cc4c(cc32)OCCO4)cc1,inactive,–
CCOCN(C(=O)Cn1c(C(C)O)nc2ccccc21)c1c(C)cccc1CC (configuration not stated),inactive,–
COc1ccccc1Nc1cc(C(=O)NCCCN(C)C2CCCCC2)c2ccccc2n1,12.6 µM (active),–
CCCn1ccc2c(OCC(=O)NCc3ccc(F)cc3)cccc2c1=O,inactive,–
CCSc1ncc(Cl)c(C(=O)Nc2cc(C)ccc2C)n1,inactive,–
Cc1ccc2[nH]cc(CCCN3C(=O)c4ccccc4C3=O)c2c1,–,-0.898% [at 1.84 µM]
COc1ccc(NC(=O)c2cc3cc(C)ccc3n2C)cc1,inactive,–
